Measured values published in PubChem BioAssay AID1006 (Sanford-Burnham Center for Chemical Genomics, 2008).
About 3,000 (1.5%) of roughly 200,000 compounds were called active. The full list was thinned out, with actives kept by preference. A number with no mark means an inactive call.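 Rule for the calls: active = inhibition above about 50% when tested at 10 µM (limit read from the data); inactive = the rest.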

target: Luciferin 4-monooxygenase (Photinus pyralis) (UniProt P08659); test: firefly luciferase enzyme inhibitors, primary screen, artefact control for luciferase-based inhibitor screens, biochemical, luminescence, ATPLite (AID 1006); conditions: 10 min, at 10 µM, stronger effect = higher value
Sequence (P08659 whole entry, looked up): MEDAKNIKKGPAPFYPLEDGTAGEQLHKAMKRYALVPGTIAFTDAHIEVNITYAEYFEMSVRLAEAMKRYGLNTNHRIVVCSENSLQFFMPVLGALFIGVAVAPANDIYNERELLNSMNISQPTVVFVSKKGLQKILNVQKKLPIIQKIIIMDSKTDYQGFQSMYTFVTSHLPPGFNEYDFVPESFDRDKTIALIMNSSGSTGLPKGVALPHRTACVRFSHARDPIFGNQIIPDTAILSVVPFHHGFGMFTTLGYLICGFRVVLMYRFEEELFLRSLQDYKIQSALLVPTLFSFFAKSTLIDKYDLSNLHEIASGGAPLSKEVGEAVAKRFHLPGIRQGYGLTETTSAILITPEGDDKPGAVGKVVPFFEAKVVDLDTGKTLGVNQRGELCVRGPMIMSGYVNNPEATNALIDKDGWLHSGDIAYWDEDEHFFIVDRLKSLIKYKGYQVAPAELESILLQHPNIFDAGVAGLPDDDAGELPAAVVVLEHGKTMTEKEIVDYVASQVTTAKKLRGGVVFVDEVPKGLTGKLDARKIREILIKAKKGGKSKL

Q: Cc1nnc(N/N=C/C2CC=CCC2)[nH]c1=O (stereo not drawn) was tested. Which inhibition did it give?
A: The inhibition was -4%.

Q: Which inhibition does the source give for CCCCC(NC(=O)c1cccc(Br)c1)C(=O)O (stereo not drawn) here?
A: Its inhibition is 0.5%.

Q: Which inhibition does the source give for Cc1ccc(-c2nc3ccccc3[nH]2)cc1N here?
A: The inhibition was 80.7% (active).

Q: With Cc1ccc(-c2nc3ccccc3[nH]2)cc1NC(=O)c1sc2ccccc2c1Cl as the compound, how does the inhibition read?
A: The inhibition was -3%.

Q: For Cn1cc(CN2CCCCC2c2ccccn2)c(-c2ccc3c(c2)OCCO3)n1 (stereo not drawn), which inhibition is on record?
A: Its inhibition is -5%.

Q: For Cn1c(=NC(=O)c2cnccn2)sc2ccccc21, which inhibition is on record?
A: Its inhibition is 75.5% (active).

Q: With CCc1ccc(OCC(=O)OCC(=O)c2c(N)n(C)c(=O)n(C)c2=O)cc1 as the compound, how does the inhibition read?
A: The inhibition was -11.1%.

Q: Which inhibition does the source give for CN(C)/C=C(/C(=O)c1ccccc1)S(=O)(=O)c1ccc(Cl)cc1 here?
A: Its inhibition is -5.6%.

Q: How did the inhibition turn out when O=C(CN1CCC(O)(c2ccccc2)CC1)Nc1ccc2c(c1)OCCO2 was run?
A: The inhibition was -7.8%.

Q: With COc1ccc(Nc2nc(NCc3ccco3)nc(N/N=C/c3ccccc3Cl)n2)cc1 as the compound, how does the inhibition read?
A: Its inhibition is -1.1%.

Q: For NC(=O)C1CCN(C(=O)COc2cccc3cccnc23)CC1, which inhibition is on record?
A: Its inhibition is -10%.

Q: Which inhibition does the source give for Cn1c(=O)c(C(=O)Nc2ncccn2)c(O)c2ccccc21 here?
A: The inhibition was 70.3% (active).

Q: COc1ccc(C(=O)Nc2ccc3c(c2)OCO3)cc1OC was tested. Which inhibition did it give?
A: The inhibition was 28.8%.

Q: Which inhibition does the source give for FC(F)(F)c1cnc(Oc2ccccc2-c2nnc(-c3ccc(Cl)cc3)o2)c(Cl)c1 here?
A: Its inhibition is -1.6%.

Q: For O=C(Oc1ccccc1Cl)c1ccc(N2CCOCC2)c([N+](=O)[O-])c1, which inhibition is on record?
A: The inhibition was -14.3%.

Q: Which inhibition does the source give for OC(CNCc1ccc(Cl)c(Cl)c1)c1ccccc1 (stereo not drawn) here?
A: Its inhibition is -8.3%.

Q: CC(C)N(Cc1nc(-c2ccc3c(c2)OCO3)no1)CC1CCC(=O)N1 (stereo not drawn) was tested. Which inhibition did it give?
A: Its inhibition is -8.8%.

Q: How did the inhibition turn out when CC(C)(C)C1CCC(C(=O)Nc2cccnc2)CC1 (stereo not drawn) was run?
A: Its inhibition is -3.4%.

Q: For N/C(=N\OC(=O)CC1CCCCC1)c1ccccc1, which inhibition is on record?
A: Its inhibition is 90.2% (active).

Q: CC(C)C(=O)OCC(=O)Nc1ccc2c(c1)CCC2 was tested. Which inhibition did it give?
A: The inhibition was 8.9%.

Q: For O=C(Nc1nnc(Cc2ccc(Cl)cc2)s1)c1cccnc1, which inhibition is on record?
A: Its inhibition is 7.5%.

Q: For CCO[C@H]1OC(C(=O)Nc2ccccc2)=C[C@@H](C2CC2)[C@@H]1CCCO, which inhibition is on record?
A: Its inhibition is -0.3%.

Q: For Cc1cc(/C=C(/C#N)C(=O)Nc2ccc(Cl)cc2)c(C)n1-c1cccnc1, which inhibition is on record?
A: Its inhibition is -3.9%.

Q: Which inhibition does the source give for C=CCn1c(C)cc(C2=NNC(=NCC)SC2)c1C here?
A: Its inhibition is 96.5% (active).

Q: COc1ccccc1C(=O)Oc1ccc(N2C(=O)CCC2=O)cc1 was tested. Which inhibition did it give?
A: The inhibition was -2.3%.

Q: Cn1c(-c2ccco2)nc2cc3ccccc3cc21 was tested. Which inhibition did it give?
A: Its inhibition is 95.7% (active).

Q: Cc1cc(C(=O)N/N=C\C(Br)=C\c2ccccc2)c(C)o1 was tested. Which inhibition did it give?
A: Its inhibition is 22.6%.

Q: For CCOc1ccc2nc(NCCNC(=O)C(C)(C)C)c(C)cc2c1, which inhibition is on record?
A: The inhibition was -2.6%.
